Among all 350,000 compounds or so, about 5,500 (1.6%) were called active. The sample holds actives, similar compounds and a random draw of the others, so the mix is not that of the screen.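 The calls were made as follows: active = significant combined selectivity score with lowered wild-type GFP, culture density cut under 30%, mutant RFP and density less affected; inactive = any of these conditions unmet.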

This experiment is described as follows: GFP drop in mixed WT/humanized-ribosome E. coli culture – GFP/RFP fluorescence, OD600, single point, bacterial rRNA inhibitor project, primary screen (AID 720706). Particulars: E. coli WT GFP vs humanized-ribosome RFP mutants, 24 h; GFP signal change (wild-type ribosome): stronger effect = lower value, DMSO median 0, no signal -100; OD600 change: measured here: OD600 growth, DMSO median 0, no signal -100; RFP signal change: measured here: RFP humanized mutant strains, DMSO median 0, no signal -100, concentration not given here.
For `O=C(CC1CC1)N1CC(=O)N2[C@H](CO)[C@H](c3ccc(C#Cc4ccc(F)cc4)cc3)[C@@H]2C1`, the GFP signal change (wild-type ribosome) was -21.5% (inactive), the OD600 change was -61.2% and the RFP signal change is 15.4%.

Turning to `O=C(C1CCC1)N1CC(=O)N2[C@@H](CO)[C@@H](c3ccc(C#Cc4cccc(F)c4)cc3)[C@@H]2C1`, the GFP signal change (wild-type ribosome) is -59.7% (inactive), the OD600 change is -79.3% and the RFP signal change came out at -12.2%.

On to `COCCCNc1ccn2nc(-c3ccc(CC(C)C)cc3)cc2n1`, for which the GFP signal change (wild-type ribosome) was -26.9% (inactive), the OD600 change was -34.5% and the RFP signal change is 0.31%.

For the molecule `O=S(=O)(NCCc1csc(-c2ccccc2)n1)c1cccnc1`, the GFP signal change (wild-type ribosome) was -11.8% (inactive), the OD600 change is -3.96% and the RFP signal change was 1.22%.

`O=C1N[C@H](Cc2ccccc2)COCc2cn(nn2)CC[C@@H]1Cc1ccc(-c2ccccc2)cc1`: the GFP signal change (wild-type ribosome) was -0.275% (inactive), the OD600 change was 6.34% and the RFP signal change is -4.54%.

On to `COc1ccc2c3c([nH]c2c1)[C@@H](CO)N(C(=O)C1CC1)CC31CCN(C(=O)c2ccncc2)CC1`, for which the GFP signal change (wild-type ribosome) is 4.87% (inactive), the OD600 change was 6.99% and the RFP signal change was -3.09%.

Regarding `Cn1cccc1C(=O)NNC(=O)COc1ccc(Br)cc1`, the GFP signal change (wild-type ribosome) was -1.7% (inactive), the OD600 change is 4.13% and the RFP signal change was determined as 0.868%.

As for `COc1ccc2c3c(n(C)c2c1)[C@H](CO)NCC31CN(Cc2cc(F)ccc2F)C1`, the GFP signal change (wild-type ribosome) was -2.04% (inactive), the OD600 change was 1.28% and the RFP signal change was 1.51%.

Take `CC[C@H]1CC=CC[C@@H](C)Oc2ccccc2C(=O)N(C)[C@H](Cc2ccccc2)C(=O)N1` (mixture of isomers): the GFP signal change (wild-type ribosome) is -6.4% (inactive), the OD600 change was found to be -38% and the RFP signal change was -3.29%.

Turning to `Cc1cc(C)n(S(=O)(=O)c2cccc([N+](=O)[O-])c2)n1`, the GFP signal change (wild-type ribosome) is 5.54% (inactive), the OD600 change was 9.05% and the RFP signal change was 1.61%.

On to `CO[C@H]1CN(C)C(=O)c2ccc(NC(=O)c3ccccc3F)cc2OC[C@H](C)N(C(=O)c2ccccc2F)C[C@H]1C`, for which the GFP signal change (wild-type ribosome) was -0.558% (inactive), the OD600 change worked out at -1.65% and the RFP signal change was 0.417%.

As for `COc1cccc(CNC(=O)[C@@H]2[C@@H](CO)[C@@H]3Cn4c(ccc(-c5ccncc5)c4=O)[C@H]2N3C(C)=O)c1`, the GFP signal change (wild-type ribosome) is 2.73% (inactive), the OD600 change worked out at -2.66% and the RFP signal change was -0.658%.

In the case of `CCCNC(=O)N(C)C[C@H]1Oc2ncc(-c3cccc(C#N)c3)cc2C(=O)N([C@@H](C)CO)C[C@@H]1C`, the GFP signal change (wild-type ribosome) is 6.13% (inactive), the OD600 change came out at 2.48% and the RFP signal change is 4.15%.

Take `C=C(C)CSc1nc(N)c2c3c(sc2n1)CCC3`: the GFP signal change (wild-type ribosome) was -39.8% (active), the OD600 change was -31.8% and the RFP signal change is -10.7%.

With `COCC(=O)N(C)C[C@H]1[C@@H](c2ccccc2)[C@H](CO)N1C(=O)Cc1ccncc1`, the GFP signal change (wild-type ribosome) was 4.17% (inactive), the OD600 change came to 8.74% and the RFP signal change was 0.341%.

Regarding `C[C@@H]1CN([C@H](C)CO)C(=O)Cc2cc(NC(=O)Cn3cnnn3)ccc2O[C@@H]1CN(C)S(=O)(=O)c1ccc(F)cc1`, the GFP signal change (wild-type ribosome) was 4.41% (inactive), the OD600 change is -2.05% and the RFP signal change was determined as 0.611%.

In the case of `COc1ccc(C2CC(c3ccccc3)=NN2C(=O)CSc2nccc(=O)[nH]2)cc1` (stereo not drawn), the GFP signal change (wild-type ribosome) was 5.08% (inactive), the OD600 change stood at 8.39% and the RFP signal change was -0.959%.

`CCCC(=O)Nc1ccc2c(c1)C(=O)N(C)[C@@H]1CC[C@H](CC(=O)NCCOC)O[C@H]1CO2`: the GFP signal change (wild-type ribosome) was 3.48% (inactive), the OD600 change was found to be 0.14% and the RFP signal change is 0.31%.

With `S=C(NCc1cccnc1)Nc1ccc(Cl)cc1Cl`, the GFP signal change (wild-type ribosome) is -27.1% (active), the OD600 change came out at -3.2% and the RFP signal change is -7.63%.

As for `CC(C)Cc1nnc(NC(=O)CCc2ccccc2)s1`, the GFP signal change (wild-type ribosome) is 2.89% (inactive), the OD600 change was found to be 0.415% and the RFP signal change is 0.86%.

In the case of `COc1cccc(-c2coc3cc4oc(=O)c(CC(=O)O)c(C)c4cc23)c1`, the GFP signal change (wild-type ribosome) is -25.9% (inactive), the OD600 change was -55.2% and the RFP signal change was -6.38%.

On to `CSCC[C@H](NC(=O)N1CCn2c1nc1ccccc12)C(=O)NC1CCCCC1`, for which the GFP signal change (wild-type ribosome) is -28.5% (active), the OD600 change was -22.6% and the RFP signal change was found to be -0.555%.

Turning to `COc1ccccc1N1CCN(Cc2cc(OC)c3c(c2)OCO3)CC1`, the GFP signal change (wild-type ribosome) was -2.5% (inactive), the OD600 change is -4.28% and the RFP signal change is -3.78%.

Regarding `COc1ccc(-c2ccc3c(c2)[C@H]2[C@H](CCN2C(=O)C2CCOCC2)[C@H](CO)N3C)cc1`, the GFP signal change (wild-type ribosome) is -4.42% (inactive), the OD600 change is -4.78% and the RFP signal change is -1.56%.

As for `C[C@@H]1CN([C@H](C)CO)C(=O)c2cccc(NS(=O)(=O)c3ccc(F)cc3)c2O[C@@H]1CN(C)S(=O)(=O)c1ccc(Cl)cc1`, the GFP signal change (wild-type ribosome) was -1.76% (inactive), the OD600 change is -16.2% and the RFP signal change was -1.81%.

`CCCNC(=O)Nc1ccc2c(c1)C(=O)N(C)C[C@H](OC)[C@H](C)CN(Cc1ccncc1)[C@H](C)CO2`: the GFP signal change (wild-type ribosome) is 1.74% (inactive), the OD600 change was 6.36% and the RFP signal change is -1.58%.

For the molecule `CN(C)CCCN(C(=O)c1ccc(S(=O)(=O)N2CCCCCC2)cc1)c1nc2cc3c(cc2s1)OCCO3`, the GFP signal change (wild-type ribosome) was -30% (active), the OD600 change was -20.1% and the RFP signal change is 0.23%.

With `COc1ccc(Cl)cc1NC(=O)NCC1CCN(Cc2ccccc2F)CC1`, the GFP signal change (wild-type ribosome) was -5.44% (inactive), the OD600 change is -28.5% and the RFP signal change is 37.7%.

On to `C[C@@H]1CN([C@@H](C)CO)C(=O)c2cc(NS(=O)(=O)c3cn(C)cn3)ccc2O[C@@H]1CN(C)Cc1ccc(C(=O)Nc2ccccc2N)cc1`, for which the GFP signal change (wild-type ribosome) is 5.78% (inactive), the OD600 change was 6.33% and the RFP signal change turned out to be 3.25%.

The values are drawn from PubChem BioAssay AID720706 (Broad Institute, 2013).
